40 compounds from PubChem BioAssay (NCI) can be followed below.

Compounds without any hit were thinned out: in the full panel of roughly 83,000, 20% have a hit.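 Values shown are percent growth following 48 h exposure of cells in 96-well plates to a single concentration of compound; below 10 was considered active.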 A number with no mark means an inactive call. The source made the active and inactive calls.

This experiment concerns HT29 colon. Nature of the experiment: NCI-60 one-dose screen, 48 h (100 = growth as untreated, 0 = no growth, -100 = all killed). Conditions: 10 µM unless noted. As for the experimental part:
Growth inhibition of the HT29 human tumor cell line is measured as a screen for anti-cancer activity. Cells are grown in 96 well plates and exposed to the test compound for 48 hours. Compounds are tested at a single concentration, which is 10^-5 M for most compounds. The reported endpoint is percent growth (GI% or GIPRCNT), where numbers from 0 - 100% represent growth inhibition, and numbers from -100% - 0 represent cell death. For example, a value of 40 represents 60% growth inhibition. A value of 0 means no net growth occurred over the course of the experiment. A value of -40 indicates 40% of cells at the beginning of the experiment died by the end of the experiment. A value of -100 means all cells are dead at the end of the experiment.
NCI-60 Human Tumor Cell Lines Screen was performed using the standard one-dose NCI protocol, which is described in more detail at https://dtp.cancer.gov/discovery_development/nci-60/default.htm.
Compounds with GIPRCNT values below 10 were considered active. Activity score was based on GIPRCNT using the following formula: […]
Score is 0 for GIPRCNT values of 100 or above, 50 for GIPRCNT values of 0, and 100 for GIPRCNT values of -100.
In the case of `CCCC(=O)NC(c1cccc(N(C)C)c1)c1cc(C)c2cccnc2c1O` (stereo not given), the growth is 91.6%. Consider `Cn1cc(-c2cc(N)n3nc(-c4cn(C)c5ccc(F)cc45)cc3n2)c2cc(F)ccc21`, for which the growth was -72.8% (active). On to `COc1cccc(COc2ccc(/C=C3/C(=O)Nc4cc(Cl)ccc43)cc2)c1`, for which the growth was 93.8%.

`N#Cc1c(-c2ccc(Cl)cc2)nc(SCc2ccc([N+](=O)[O-])cc2)nc1N1CCNCC1`: the growth was -71.9% (active). Consider `CCOc1ccc([C@H]2C(C(=O)c3ccc(Cl)cc3)C3(N[C@@H]2c2ccccc2)C(=O)Nc2ccc(Br)cc23)cc1` (stereo not given in full), for which the growth was -27.1% (active). Regarding `O=C(CCN1C(=O)/C(=C/c2ccccc2F)SC1=S)N1CCOCC1`, the growth was 87.1%.

With `C#C[C@]1(O)CC[C@H]2[C@@H]3CC=C4c5sc(Nc6ccc(Cl)cn6)nc5CC[C@]4(C)[C@H]3CC[C@@]21C`, the growth was 47.2%. Regarding `CN(C)CCCOc1c2ccc(Cl)cc2nc2c1oc1ccccc12`, the growth is -45.5% (active). For `CC(=O)Nc1cc(F)cc(-c2ccc3[nH]cc(-c4ccccc4)c3n2)c1`, the growth was -49.6% (active). Turning to `Clc1ccc2c(NCCCN3CCOCC3)c3oc4ccc(Cl)cc4c3nc2c1`, the growth was 33.5%. With `Oc1c(Cl)cc(Cl)c2ccc(CN3CCCCC3)nc12`, the growth was 48.3%. With `CC(C)(C)Nc1nc2c(OCCc3ccccc3)cccn2c1-c1cccc(F)c1`, the growth is -14.2% (active). Regarding `CCOC(=O)c1csc(NC(=O)CSc2nc3sc4c(c3c(=O)n2-c2ccc(Cl)cc2)CCCC4)n1`, the growth is 122%. For the compound `Cn1cc(-c2cc(N)n3nc(-c4cn(C)c5ccc(Cl)cc45)cc3n2)c2cc(Cl)ccc21`, the growth was -16.5% (active). The value for `N=C1CC(=O)NN1C(=O)CSc1nc2sc3c(c2c(=O)n1-c1ccc(Cl)cc1)CCCC3` was 126%; that for `COc1ccc(C(=O)/C=C/c2ccc(Oc3nc(NCCO)nc(N4CCOCC4)n3)c(OC)c2)cc1` was 35%; that for `O=C1Nc2ccc(Cl)cc2/C1=C/c1ccc(OCC(=O)c2ccc(Br)cc2)cc1` was 103%. As for `OC1CCN(CCCOc2c3ccccc3nc3c2oc2ccccc23)CC1`, the figure is 3.65% (active); as for `O=C(CSc1nc2sc3c(c2c(=O)n1-c1ccc(Cl)cc1)CCCC3)NNC(=O)Nc1cccc(C(F)(F)F)c1`, 26.2%. Take `CC(=O)Oc1ccccc1C(=O)Nc1ccc(C(=O)/C=C/c2cccs2)cc1`: the growth is 110%. As to `C[C@@H](Nc1c(C#N)cnc2ccc(-c3cnc(N)nc3)cc12)c1ccccc1`, the growth is 18.7%.

As for `Cc1c(Nc2nnc(SCC(=O)Nc3sc4c(c3C#N)CCCC4)s2)c(=O)n(-c2ccccc2)n1C`, the growth was 117%. In the case of `CC(=O)Oc1ccccc1C(=O)Nc1ccc(C(=O)/C=C/c2ccncc2)cc1`, the growth was 5.38% (active). As for `N#Cc1ccc(C(=O)CSc2nc(Nc3ccc(S(N)(=O)=O)cc3)c3ccccc3n2)cc1`, the growth was 112%. Consider `N#Cc1c(-c2ccc(Cl)cc2)nc2c(-c3ccccc3)c(Nc3ccccc3)nn2c1N`, for which the growth is 62.9%. For `O=[N+]([O-])c1ccc(O)c2ncccc12`, the growth was 20%.

As for `CN(C)c1ccc(/C=c2\sc3nc4ccccc4n3c2=O)cc1`, the growth was 107%. For the compound `COc1ccc(COc2ccc(/C=C3/C(=O)Nc4cc(Cl)ccc43)cc2)cc1`, the growth was 107%. The value for `Clc1ccc(Cc2nnc3sc(-c4cccnc4)nn23)cc1` was 102%.

For `COc1ccc(-c2csc(N/N=C/c3c(-c4ccc(S(C)(=O)=O)cc4)nc4ccccn34)n2)cc1`, the growth was 115%. Regarding `CN1CCN(Cc2ccc(NC(=O)c3cncc(C#Cc4cnc5[nH]ncc5c4)c3)cc2C(F)(F)F)CC1`, the growth is 22.7%. As for `Clc1ccc2c(NCCCN3CCOCC3)c3oc4ccccc4c3nc2c1`, the figure is 25.6%.

Take `Cn1c(SCC(=O)Nc2ccc(-c3nc4ccc([N+](=O)[O-])cc4[nH]3)cc2)nc2ccccc2c1=O`: the growth is 89.7%. For `Cn1ccnc1C(=O)/C=C/c1ccc(NC(=O)Nc2ccccc2)cc1`, the growth is 3.3% (active). In the case of `COc1cc(-c2ccc3ncnc(NC(C)c4ccccc4)c3c2)cnc1OC` (stereo not given), the growth was 65%.

As for `Nc1c(C(=O)Nc2ccc(C(F)(F)F)cc2)sc2nc(-c3cnccn3)cc(-c3cccs3)c12`, the growth was 95%. As to `CC(C)NC(=O)c1cc(-c2ccc(NC(=O)Nc3ccc(N4CCOCC4)c(C(F)(F)F)c3)cc2)nc2cccnc12`, the growth is 60.8%. As for `CC(C)(O)c1cncc(-c2ccc3ncnc(N4CCc5cc(F)c(Cl)cc54)c3c2)c1`, the figure is 20.8%; as for `N#Cc1nc(-c2ccccc2)oc1N1CCC(CO)C1` (stereo not given), 107%; as for `CS(=O)(=O)c1ccc(-c2nc3ccccn3c2/C=N/Nc2nc(-c3ccc(Cl)cc3)cs2)cc1`, 110%.
